Measured values published in PubChem BioAssay (NCATS).
Results filed as inconclusive are left out. A call without a number means that no potency is given here. The source made the active and inactive calls. The call rests on the fitted dose curve; in most records, active means well fitted inhibition curve with a large enough effect; inconclusive means small, poorly fitted or top-dose-only effect; inactive means no such curve, though single readings can be large or run the other way.

These molecules were tested against N-terminal Xaa-Pro-Lys N-methyltransferase 1 (Homo sapiens) (UniProt Q9BV86) (assay: Confirmatory qHTS for Inhibitors of N-terminal methyltransferase 1 (NTMT1): MTaseGlo Assay (AID 1645874; further: nearly all actives have a fitted effect of over 65% in size)). Conditions: NTMT1 enzyme, MTase-Glo SAH luminescence; series mostly up to 100 µM.
From the text: Assay Submitter (PI): Rong Huang Ph.D.
Purdue University, West Lafayette, IN 47907
The N-terminal methytransferase 1 is the first methyltransferase that methylates protein alpha-N-amines and plays an important role in regulating cell mitosis, chromatin interactions and DNA repair. It is observed to be over-expressed in various cancer patient tissues like malignant melanoma and colorectal cancer tissues. Knockdown of NTMT1 in cancer cells causes cell mitotic defects and enhances sensitivity to DNA damaging chemotherapeutics. […] These critical cellular processes in which NTMT1 is implicated, coupled with emerging links to cellular dysfunction, strengthen the inference that NTMT1 is a compelling novel anticancer target. Progress have been made in understanding the molecular properties of NTMT1 and the biological consequences of protein alpha-N-terminal methylation, but there are no specific small molecule probes available for NTMT1 to fully characterize its MTase activity. To address this unmet need, a panel of assay is created and established to enable quantitative high-throughput screening (qHTS) for novel, potent, and selective small molecule NTMT1 inhibitors. Two orthogonal qHTS that use different reagents (ThioGlo vs. MTaseGlo) are developed for primary robotic screening against the NCATS chemical library of more than 400,000 small molecules. Identified inhibitors are reacquired, validated, and further characterized.
MTaseGlo Assay is a luminescence screen that measure the activity of methyltransferases based on the reaction product S-adenosyl homocysteine (SAH). The substrate SAM is converted to SAH upon enzyme activation. MTase-Glo reagent and detection solution convert SAH to ATP and measure the light from the luciferase reaction.
Materials: NTMT1 enzyme, substrate SPKRIA, control peptide RCC1-6 is provided by the Huang laboratory.
SEQUENCE No. (e.g., 1, 2, 3, etc.); […] (e.g., Cells, Incubation, Reagent, etc.); VALUE; DESCRIPTION
1; Enzyme; 3 uL; Dispense enzyme mixture (final concentrations of 125 nM NTMT1 and 100 uM SAM) into Greiner 1536-well white / solid bottom assay plate (Greiner Bio One, Monroe, NC).
2; Compounds; 23 nL; Compounds and controls were transferred via a Kalypsys Pin Tool (Wako USA) equipped with a 1536-slotted pin array (Wako Automation, Richmond, VA)
3; Incubation; 15 min; Incubate at room temperature
4; Substrate; 1 uL; Dispense 1 uL of substrate at final concentration of 1 uM. Buffer solution was dispensed in control wells. The assay plate was covered with metal lids.
5; Incubation; 30 min; Incubate at room temperature, protected from lights.
6; Reagent; 1 uL; Dispensed 5x MTase-Glo detection reagent (R) into the assay plate. The plate was covered with metal lids.
7; Incubation; 30 min; Incubate the assay plates at room temperature in the dark to allow for SAH to be converted to ADP.
8; Reagent; 5 uL; Dispense 5 uL of 1x MTase-Glo Detection Solution (R) to allow for ADP to be converted to ATP which was then detected with a luciferase reaction.
9; Centrifuge; 15 sec; Centrifuge the assay plate for 15 seconds at 1000 RPM.
10; Incubation; 30 min; Assay plates were incubation at room temperature in the dark.
11; Detection; Luminescence; Plates were read on ViewLux detector (PerkinElmer). Data were normalized to no-enzyme (0% activity) and no-inhibitor (DMSO; 100%) controls, and the resulting percent inhibition data were fitted to a 4-parameter Hill equation using GraphPad Prism.
Potency means the concentration at half of the fitted maximal effect.

Sequence of N-terminal Xaa-Pro-Lys N-methyltransferase 1 (Homo sapiens) (Q9BV86 whole entry, looked up): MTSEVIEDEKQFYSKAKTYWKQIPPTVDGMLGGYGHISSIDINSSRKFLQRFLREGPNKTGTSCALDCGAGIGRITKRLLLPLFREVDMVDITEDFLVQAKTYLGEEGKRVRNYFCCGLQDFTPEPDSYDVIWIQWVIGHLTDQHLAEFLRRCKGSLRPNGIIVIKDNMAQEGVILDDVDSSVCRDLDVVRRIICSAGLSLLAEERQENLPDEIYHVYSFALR

Structure (SMILES) | Potency
Cc1ccsc1CN(C)c1ncnc2ccc(-c3ccc([C@@H](C)O)o3)cc12 | 6.49 µM (active)
CN(C)C(=O)c1ccc(-c2cc[nH]c(=O)c2N)cc1 | inactive
O=S(=O)(Nc1ccc(O)c2ncccc12)c1ccccc1F | inactive
NC(=O)C1CCN(c2nc(-c3ccccc3Cl)cs2)CC1 | inactive
COc1ccc(C2=Nn3c(nnc3-c3ccccc3F)SC2)cc1OC1CCCC1 | 24.5 µM (active)
Cc1nc(C)c(-c2ccc3ncnc(NCc4ncc[nH]4)c3c2)s1 | 39.8 µM (active)
c1cncc(-c2ccc3ncnc(NCc4cccs4)c3c2)c1 | 39.8 µM (active)
Cc1cc2c(s1)c1cnn(Cc3cccc(C)c3F)c(=O)c1n2C | inactive
COc1cc(Nc2nc(-c3ccncc3)nc3ccccc23)ccc1N1CCN(C)CC1 | 17 µM (active)
Fc1cc(Nc2nc(-c3ccncc3)nc3ccccc23)ccc1-c1ccc2[nH]ncc2c1 | inactive
O=C(NCCc1ccccc1)C1CCN(c2nc(-c3ccc(Br)cc3)cs2)CC1 | inactive
Cc1cccc(-c2ccc3ncnc(NCc4cccs4)c3c2)c1 | 10 µM (active)
Cc1cc(C)nc(NC(=S)N2CCN(c3ncccc3C#N)CC2)c1 | 22.4 µM (active)
O=C1Nc2ccc(C(=O)c3ccco3)cc2/C1=C/c1cc(Cl)c(O)c(Cl)c1 | 2.4 µM (active)
COc1ccc(-c2nnc3n2N=C(c2c(OC)cccc2OC)CS3)cc1OC | inactive
NC(=O)C1CCN(c2nc(-c3ccc4c(c3)CCO4)cs2)CC1 | inactive
CC(C)(C)c1ccc(-c2csc(N3CCC(C(N)=O)CC3)n2)cc1 | inactive
CC(=O)Nc1sc2c(c1-c1ccc3scnc3c1)CCNC2 | 44.7 µM (active)
